Measurements published in PubChem BioAssay (NCATS).
Inconclusive results are not listed. Calls of active or inactive are those of the source. Unless noted, calls come from the whole dose curve; as a rule, active = well fitted curve in either direction with a large enough effect (not every such curve was filed as active); inconclusive = small, poorly fitted or top-dose-only effect, or another doubt; inactive = flat fitted curve, though single readings scatter.

Experiments:
[1] = target: Lysosomal acid glucosylceramidase (Homo sapiens) (UniProt P04062); test: Glucocerebrosidase-p2 (AID 348; in the data active = potency below about 10 µM; note: potency is the fitted concentration of half-maximal effect); conditions: purified GBA, blue fluorogenic substrate, 40 min
Summary of the method: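 Normal human glucocerebrosidase (0.2 nM) with blue fluorogenic substrate (80 uM final) in citrate/phosphate pH 5.9 with 10mM sodium taurocholate, 0.01% tween-20; 40 min RT, NaOH/glycine stop; fluorescence Ex 365/Em 440; AC50 from a titration from 0.6 nM upwards.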

[2] = AP1 Signaling Pathway (AID 357); conditions: ME-180 AP-1-bla reporter, EGF-induced, beta-lactamase ratio, 5 h; at 7.69 µM (top of the series) unless noted; note: % is set by controls: 0 for no effect and ±100 for the full control effect
Summary of the method: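 ME-180 cells with beta-lactamase reporter under AP-1 response element, stimulated with EC50 EGF; compounds tested in titration series, 5 h at 37 °C. CCF4 substrate added 2.5 h at room temperature; 460/530 nm emission ratio gave %activity and AC50.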

[3] = target: Cytochrome P450 1A2 (Homo sapiens) (UniProt P05177); test: p450-cyp1a2 (AID 410; calls by dose curve; note: potency is the fitted concentration of half-maximal effect;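 for activity change, negative = inhibition: -100% = full effect of reference inhibitor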)
Summary of the method: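 O-Demethylation of luciferin 6' methyl ether by human CYP1A2 is monitored as luciferase luminescence. Substrate sits at Km (100uM); enzyme is 20nM. Values are scaled to 57 uM furafylline as maximal inhibition.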

[4] = NFAT Signaling Pathway (AID 444); conditions: Jurkat NFAT-bla M1, carbachol, beta-lactamase ratio, 5 h; at 7.69 µM (top of the series) unless noted;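 note: carbachol stimulus at about its EC50 of 1 µM final; % is set by controls: 0 for no effect and ±100 for the full control effect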
Summary of the method: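 Jurkat cells with NFAT-driven β-lactamase reporter and co-expressed M1 receptor, stimulated with carbachol (final 1 uM, ~EC50), compound titration, 5 h at 37 °C. CCF4 loaded 1 h at RT; 460/530 nm ratio gave %activity and AC50.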

[5] = Stat Signaling Pathway (AID 446); conditions: ME-180 (cervical carcinoma) SIE beta-lactamase reporter, IL-6 stimulated, 5 h; at 7.69 µM (top of the series) unless noted;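 note: ME-180 cervical cancer cells given 40 pM IL-6 alongside compound; SIE-controlled beta-lactamase reporter measured as 460/530 nm FRET emission ratio; % is set by controls: 0 for no effect and ±100 for the full control effect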
Summary of the method: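 FRET read-out (405 nm excitation, 460/530 nm emission) of a beta-lactamase reporter under a STAT-inducible element in ME-180 cervical carcinoma cells. Cells with compound receive 40 pM IL-6 for 5 h. Values are normalised to AC90 stimulation and AC90 JAK-inhibitor controls.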

[6] = target: Glucocorticoid receptor (Homo sapiens) (UniProt P04150); test: GR-GFP Redistribution (AID 450;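 active = compounds whose dose series gives a full or clear partial fitted curve of increased nuclear translocation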; note: potency is the fitted concentration of half-maximal effect); conditions: U2OS GR-GFP nuclear translocation, laser cytometry, 2 h
[7] = target: Glucocorticoid receptor (Homo sapiens) (UniProt P04150); test: GR-EFC Redistribution (AID 451; calls by dose curve; note: potency is the fitted concentration of half-maximal effect); conditions: CHO-K1 GR-EFC translocation, beta-gal luminescence, 2 h
Summary of the method: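 CHO-K1 cells expressing nuclear EA and GR-ED fragments of b-gal; compounds titrated up to 46 uM final, 2 h at 37 C. GR nuclear translocation read as complemented b-gal luminescence after 1 h RT detection.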

[8] = target: Mitogen-activated protein kinase 10 (Mus musculus) (UniProt Q61831); test: JNK3 AlphaScreen Assay (AID 530);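 note: kinase came from lysate of stimulated human HepG2 cells; signal reports phosphorylation of biotinylated GST-cJun 1-79 at Ser73 with 10 µM ATP; % is set by controls: 0 for no effect and ±100 for the full control effect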
Summary of the method: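 Activity was read by AlphaScreen after JNK3-containing HepG2 lysate (cytokine pre-activated) phosphorylated biotinylated GST-cJun with 10 uM ATP at room temperature. Phospho-Ser73 cJun antibody with Protein-A acceptor beads provided detection.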

[9] = target: 3',5'-cyclic-AMP phosphodiesterase 4B (Homo sapiens) (UniProt Q07343); test: qHTS Assay for Inhibitors of PDE-IV (AID 607; active = well fitted activation curve with a large enough effect in the main read-out, with a control signal flat, not every such curve was filed as active; note: % of control where 0% means no effect)
Summary of the method: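 Cell-based read-out of cAMP via a modified cyclic nucleotide-gated channel and membrane potential dye (535/590 nm) in HEK293 cells expressing PDE4 endogenously. Compounds tested up to 22.9 uM final; 100 uM RO 20-1724 reference.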

[10] = target: Cytochrome P450 3A4 (Homo sapiens) (UniProt P08684); test: qHTS Assay for Activators of Cytochrome P450 3A4 (AID 885; active = well fitted curve in the direction sought with a large enough effect; an effect the other way counts as inactive or inconclusive; note: nearly all actives have a fitted effect of over 65% in size)
Summary of the method: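 Luminescent readout of luciferin formed from 25 uM Luciferin-PPXE (KM level) by 20 nM CYP3A4 in 200 mM KPO4, with 60 min NADPH-driven reaction at room temperature after 10 min compound exposure. Ketoconazole (57 uM) defined 100% inhibition.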

[11] = Confirmation and Secondary Assay for Modulators of Hemoglobin Beta Chain Splicing at IVS2 654 locus (AID 910; active = well fitted curve in the direction sought with a large enough effect; an effect the other way counts as inactive or inconclusive;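 note: HeLa cells stably carrying EGFP split by mutant beta-globin IVS2-654 intron; % of control where 0% means no effect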)
Summary of the method: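 HeLa cells stably expressing EGFP interrupted by β-globin IVS2-654 intron, seeded overnight in Opti-MEM/2% FCS, then treated 2 days at 37 °C. Restored splicing read as total peak GFP intensity per well by laser scanning cytometry (488 nm excitation, 500–520 nm emission); 500 nM antisense PNA as control.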

[12] = Confirmation and Secondary Assay for Modulators of Hemoglobin Beta Chain Splicing at IVS2 705 locus (AID 930; active = well fitted curve in the direction sought with a large enough effect; an effect the other way counts as inactive or inconclusive;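 note: HeLa cells stably expressing the EGFP-705 splicing reporter; GFP fluorescence per well restored by corrected splicing of the IVS2-705 intron in EGFP; % of control where 0% means no effect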)
Summary of the method: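 Splice-correction reporter: EGFP cDNA split by beta-globin intron 2 bearing the 705 mutation, stably in HeLa. Compound incubation 2 days, 37C; fluorescent objects 5-250 µm summed per well.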

[13] = qHTS Assay for Lipid Storage Modulators (AID 1519; calls by dose curve); conditions: Drosophila S3 cells, BODIPY lipid droplet/cell ratio, laser cytometry, cells loaded with oleic acid; for activity change, negative = inhibition: at 57.5 µM (top of the series)
Summary of the method: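 Cells seeded at 5,000 per well were treated with compounds over a concentration series and loaded with oleic acid (400 uM, as added). Lipid droplet fluorescence (488 nm excitation, 500-530 nm channel) was read by laser-scanning cytometry and normalized to 20 uM Triacsin C.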

[14] = target: Ubiquitin carboxyl-terminal hydrolase 1 (Homo sapiens) (UniProt O94782); test: Inhibitors of USP1/UAF1: Pilot qHTS (AID 504865; active = well fitted curve in the direction sought with a large enough effect; an effect the other way counts as inactive or inconclusive; note: nearly all actives have a fitted effect of over 35% in size; note: potency is the fitted concentration of half-maximal effect)
Summary of the method: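 In 50mM HEPES pH 7.8 containing 0.5mM EDTA, 1mM TCEP, 0.1 mg/ml BSA and 0.01% Tween-20, 1nM USP1/UAF1 is exposed to compound for 15 min, then Ub-Rho (150nM final) is added and fluorescence is read over time.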

[15] = target: Cytochrome P450 3A4 (Homo sapiens) (UniProt P08684); test: qHTS Assay for Inhibitors and Substrates of Cytochrome P450 3A4 (AID 884; active = well fitted curve in the direction sought with a large enough effect; an effect the other way counts as inactive or inconclusive; note: potency is the fitted concentration of half-maximal effect; nearly all actives have a fitted effect of over 50% in size)
Summary of the method: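 Luminescent readout of luciferin produced by CYP3A4 (20 nM) dealkylation of Luciferin-PPXE, 25 uM (its KM). NADPH-driven reaction ran 60 min at RT after 10 min compound preincubation; data scaled to 57 uM ketoconazole as 100% inhibition.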

[16] = measured here: cell count channel max response
[17] = measured here: lipid channel max response

Sequence of Lysosomal acid glucosylceramidase (Homo sapiens) (P04062 whole entry, looked up): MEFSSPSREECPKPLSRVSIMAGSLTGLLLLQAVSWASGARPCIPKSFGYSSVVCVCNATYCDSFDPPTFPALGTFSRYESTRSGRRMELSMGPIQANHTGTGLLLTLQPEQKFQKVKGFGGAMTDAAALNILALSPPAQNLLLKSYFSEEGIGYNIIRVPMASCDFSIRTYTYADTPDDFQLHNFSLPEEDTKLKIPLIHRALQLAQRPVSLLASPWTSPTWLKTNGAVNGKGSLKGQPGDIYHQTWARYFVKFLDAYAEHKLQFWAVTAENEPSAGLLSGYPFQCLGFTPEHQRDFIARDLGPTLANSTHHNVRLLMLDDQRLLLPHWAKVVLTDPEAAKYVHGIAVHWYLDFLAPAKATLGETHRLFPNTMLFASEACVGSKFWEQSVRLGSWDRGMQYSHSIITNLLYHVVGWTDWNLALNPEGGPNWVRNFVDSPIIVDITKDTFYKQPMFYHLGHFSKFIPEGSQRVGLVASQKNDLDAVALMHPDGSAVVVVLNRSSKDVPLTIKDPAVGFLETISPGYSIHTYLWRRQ
Sequence of Ubiquitin carboxyl-terminal hydrolase 1 (Homo sapiens) (O94782 whole entry, looked up): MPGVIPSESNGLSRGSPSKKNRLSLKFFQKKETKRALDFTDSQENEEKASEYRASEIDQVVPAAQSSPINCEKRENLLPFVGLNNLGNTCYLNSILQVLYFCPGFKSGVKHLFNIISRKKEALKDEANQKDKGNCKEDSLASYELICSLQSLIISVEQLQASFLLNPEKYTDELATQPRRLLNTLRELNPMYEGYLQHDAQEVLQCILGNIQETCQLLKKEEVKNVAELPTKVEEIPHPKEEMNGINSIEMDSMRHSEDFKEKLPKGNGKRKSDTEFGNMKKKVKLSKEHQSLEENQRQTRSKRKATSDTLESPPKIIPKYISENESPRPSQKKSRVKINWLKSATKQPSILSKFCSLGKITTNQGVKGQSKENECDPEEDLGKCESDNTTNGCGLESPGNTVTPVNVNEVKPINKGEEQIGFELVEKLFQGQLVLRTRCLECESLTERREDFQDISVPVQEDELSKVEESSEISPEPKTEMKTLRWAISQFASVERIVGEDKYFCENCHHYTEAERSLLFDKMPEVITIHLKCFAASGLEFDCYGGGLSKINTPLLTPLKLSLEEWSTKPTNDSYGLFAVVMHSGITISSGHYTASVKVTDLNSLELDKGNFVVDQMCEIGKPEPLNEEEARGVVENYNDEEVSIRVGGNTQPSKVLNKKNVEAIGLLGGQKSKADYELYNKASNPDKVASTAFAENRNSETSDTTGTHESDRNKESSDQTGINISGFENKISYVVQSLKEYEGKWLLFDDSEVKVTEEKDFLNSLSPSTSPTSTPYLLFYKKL
Sequence of Cytochrome P450 1A2 (Homo sapiens) (P05177 whole entry, looked up): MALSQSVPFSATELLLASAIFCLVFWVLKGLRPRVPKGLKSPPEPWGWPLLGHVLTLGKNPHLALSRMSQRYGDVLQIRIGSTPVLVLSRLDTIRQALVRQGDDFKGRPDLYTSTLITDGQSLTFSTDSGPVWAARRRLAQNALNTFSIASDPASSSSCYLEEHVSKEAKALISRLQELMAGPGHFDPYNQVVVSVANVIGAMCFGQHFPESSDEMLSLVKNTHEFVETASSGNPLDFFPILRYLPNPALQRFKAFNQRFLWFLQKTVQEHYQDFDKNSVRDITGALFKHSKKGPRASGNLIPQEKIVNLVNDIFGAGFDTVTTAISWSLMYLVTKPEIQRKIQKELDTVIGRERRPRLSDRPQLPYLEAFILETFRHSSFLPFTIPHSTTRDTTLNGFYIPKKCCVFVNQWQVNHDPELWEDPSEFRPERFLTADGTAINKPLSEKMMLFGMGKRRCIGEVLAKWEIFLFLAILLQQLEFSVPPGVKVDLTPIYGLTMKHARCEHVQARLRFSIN
Sequence of Glucocorticoid receptor (Homo sapiens) (P04150 whole entry, looked up, the tested form may be a part): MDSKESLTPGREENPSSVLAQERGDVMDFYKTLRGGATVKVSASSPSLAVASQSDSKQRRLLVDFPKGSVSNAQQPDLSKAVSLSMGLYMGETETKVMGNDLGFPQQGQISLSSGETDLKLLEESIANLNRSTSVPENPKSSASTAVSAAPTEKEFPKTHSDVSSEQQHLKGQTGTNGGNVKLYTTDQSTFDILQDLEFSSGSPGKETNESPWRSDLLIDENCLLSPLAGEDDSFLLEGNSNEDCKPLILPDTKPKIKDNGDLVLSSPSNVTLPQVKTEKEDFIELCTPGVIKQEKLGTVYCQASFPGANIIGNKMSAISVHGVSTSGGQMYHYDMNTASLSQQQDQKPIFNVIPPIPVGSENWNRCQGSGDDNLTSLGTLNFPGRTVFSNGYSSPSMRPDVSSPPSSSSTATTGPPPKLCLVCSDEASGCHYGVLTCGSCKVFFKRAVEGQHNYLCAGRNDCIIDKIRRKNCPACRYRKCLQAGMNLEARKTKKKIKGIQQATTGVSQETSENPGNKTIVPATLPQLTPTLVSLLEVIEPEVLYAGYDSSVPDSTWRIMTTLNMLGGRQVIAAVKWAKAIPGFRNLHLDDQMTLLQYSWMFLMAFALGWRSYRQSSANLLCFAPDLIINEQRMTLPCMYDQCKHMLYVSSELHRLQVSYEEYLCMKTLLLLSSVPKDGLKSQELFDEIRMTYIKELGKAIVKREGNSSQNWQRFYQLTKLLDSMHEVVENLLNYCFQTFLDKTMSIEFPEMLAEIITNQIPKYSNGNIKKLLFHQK
Sequence of 3',5'-cyclic-AMP phosphodiesterase 4B (Homo sapiens) (Q07343 whole entry, looked up): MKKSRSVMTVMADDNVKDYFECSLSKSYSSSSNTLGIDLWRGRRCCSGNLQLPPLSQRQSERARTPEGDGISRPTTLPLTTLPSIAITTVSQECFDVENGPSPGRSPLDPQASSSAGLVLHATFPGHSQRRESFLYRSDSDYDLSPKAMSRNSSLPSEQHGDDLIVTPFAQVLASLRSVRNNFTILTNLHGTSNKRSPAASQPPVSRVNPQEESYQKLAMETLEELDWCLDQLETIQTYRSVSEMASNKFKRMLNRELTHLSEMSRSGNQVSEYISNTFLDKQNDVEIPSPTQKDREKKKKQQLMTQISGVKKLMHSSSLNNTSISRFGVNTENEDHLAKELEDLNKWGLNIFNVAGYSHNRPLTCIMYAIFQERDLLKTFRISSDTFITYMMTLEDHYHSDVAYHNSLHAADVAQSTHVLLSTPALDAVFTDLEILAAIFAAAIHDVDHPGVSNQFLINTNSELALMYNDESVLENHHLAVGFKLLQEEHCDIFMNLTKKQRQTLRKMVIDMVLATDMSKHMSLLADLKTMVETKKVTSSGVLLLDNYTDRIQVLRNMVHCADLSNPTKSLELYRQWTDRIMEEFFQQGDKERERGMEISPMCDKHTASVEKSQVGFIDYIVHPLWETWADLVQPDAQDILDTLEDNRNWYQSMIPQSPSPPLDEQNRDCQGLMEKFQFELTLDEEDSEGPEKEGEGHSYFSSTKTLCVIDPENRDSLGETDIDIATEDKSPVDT
Sequence of Cytochrome P450 3A4 (Homo sapiens) (P08684 whole entry, looked up): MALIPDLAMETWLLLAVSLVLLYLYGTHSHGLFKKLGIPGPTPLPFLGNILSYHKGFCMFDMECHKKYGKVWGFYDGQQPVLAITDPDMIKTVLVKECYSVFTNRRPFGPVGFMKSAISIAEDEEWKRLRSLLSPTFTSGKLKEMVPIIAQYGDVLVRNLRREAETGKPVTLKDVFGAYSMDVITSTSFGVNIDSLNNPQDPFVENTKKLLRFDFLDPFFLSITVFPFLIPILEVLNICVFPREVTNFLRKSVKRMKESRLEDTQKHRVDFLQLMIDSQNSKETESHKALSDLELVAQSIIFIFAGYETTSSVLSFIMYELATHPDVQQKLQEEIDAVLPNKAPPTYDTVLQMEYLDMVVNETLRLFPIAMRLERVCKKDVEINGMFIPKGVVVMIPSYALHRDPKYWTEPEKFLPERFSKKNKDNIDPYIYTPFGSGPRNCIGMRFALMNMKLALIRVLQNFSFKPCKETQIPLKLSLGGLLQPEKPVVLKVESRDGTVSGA

CNc1ncnc2ccc(-c3ccccc3OC)cc12
0.542%: max response [13, 17]
active: Potency [3] 2.51 µM
0.392%: max response [13, 16]
inactive: Potency [1] > 11.4 µM | activity change, negative = inhibition [2] 0.353% | activity change, negative = inhibition [4] 15.1% | activity, negative = inhibition [5] -15.7% | Potency [6] > 46 µM | Potency [7] > 46 µM | Potency [8] | Potency [9] | Potency [10] | Potency [11] | outcome [12] | activity change, negative = inhibition [13] 1.03% | Potency [14]

COc1ccc2[nH]cc(CCNc3ncnc4ccc(-c5ccccc5CN(C)C)cc34)c2c1
-2.58%: max response [13, 16]
inactive: Potency [1] > 11.4 µM | activity change, negative = inhibition [2] -1.42% | activity change, negative = inhibition [4] -18.9% | activity, negative = inhibition [5] 0.00328% | Potency [6] > 46 µM | Potency [7] > 46 µM | Potency [8] | Potency [9] | Potency [10] | Potency [11] | outcome [12] | activity change, negative = inhibition [13] 7.35% | Potency [14]
active: Potency [3] 31.6 µM | Potency [15] 1.58 µM
5.15%: max response [13, 17]

c1ccc2c(Nc3ccncc3)nc(-c3ccoc3)nc2c1
inactive: activity change, negative = inhibition [2] -7.11% | activity change, negative = inhibition [4] -19.5% | activity, negative = inhibition [5] 3.23% | Potency [6] > 46 µM | Potency [7] > 46 µM | Potency [8] | Potency [10] | Potency [11] | outcome [12] | activity change, negative = inhibition [13] 14.9%
active: Potency [1] 7.37 µM | Potency [3] 0.158 µM | Potency [15] 1.26 µM | Potency [14] 44.7 µM
5.31%: max response [13, 16]
22.2%: max response [13, 17]

COc1ccccc1-c1nc(NCc2cnc(C)cn2)c2ccccc2n1
inactive: Potency [1] > 11.4 µM | activity change, negative = inhibition [2] 4.95% | activity change, negative = inhibition [4] 2.11% | activity, negative = inhibition [5] -5.06% | Potency [6] > 46 µM | Potency [7] > 46 µM | Potency [8] | Potency [9] | Potency [10] | Potency [11] | outcome [12] | activity change, negative = inhibition [13] 7.28%
6.96%: max response [13, 16]
active: Potency [3] 5.01 µM
14.2%: max response [13, 17]

CS(=O)(=O)N1CCC[C@@]2(CCN(c3ccncc3)C2)C1
active: Potency [15] 7.94 µM
inactive: Potency [1] > 11.4 µM | activity change, negative = inhibition [2] -3.38% | Potency [3] | activity change, negative = inhibition [4] -25.4% | activity, negative = inhibition [5] 1.56% | Potency [7] > 46 µM | Potency [8] | Potency [9] | Potency [10] | activity change, negative = inhibition [13] -0.375%
-15.6%: max response [13, 16]
-16.3%: max response [13, 17]

COc1ncc2nc(-c3ccc(Cl)cc3)c(=O)n(-c3ccccc3)c2n1
16.2%: max response [13, 17]
active: Potency [3] 1.58 µM
12%: max response [13, 16]
inactive: Potency [1] > 11.4 µM | activity change, negative = inhibition [2] -12.8% | activity change, negative = inhibition [4] -0.099% | activity, negative = inhibition [5] 0.109% | Potency [6] > 9.22 µM | Potency [7] > 46 µM | Potency [8] | Potency [9] | activity change, negative = inhibition [13] -0.888%
